# Test results published in PubChem BioAssay.
# A number with no mark means an inactive call. Activity calls are given as the source filed them.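 The calls were made as follows: active = compound raises GLP1 secretion from the human gut endocrine cells, with no numeric limit stated; inactive = the rest.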
# Assay: GLP1 release stimulators, primary, NCI-H716, NPC library (AID 1117341); also: reference of the scale not given here
# Conditions: NCI-H716 cells, at 10 µM, hits give high values
row,Structure (SMILES),GLP1 secretion stimulation
1,O=C(O)c1cc(O)c(O)c(O)c1,5.1%
2,Cc1c(C(N)=O)cc([N+](=O)[O-])cc1[N+](=O)[O-],2.8%
3,Nc1ccc(S(=O)(=O)Nc2ccc(Cl)nn2)cc1,-1.5%
4,CCCc1cc(C(N)=S)ccn1,-0.6%
5,CCCCC(CC)CN1CN(CC(CC)CCCC)CC(C)(N)C1 (centres undefined),53.9% (active)
6,C[N+]12CCC(CC1)C(OC(=O)C(O)(c1ccccc1)c1ccccc1)C2 (centres undefined),-3.1%
7,C=CCSCC1Nc2cc(Cl)c(S(N)(=O)=O)cc2S(=O)(=O)N1 (centres undefined),0.1%
8,Oc1c(Cl)cc(Cl)cc1Sc1cc(Cl)cc(Cl)c1O,23.6% (active)
9,CCOc1ccc(Cc2nccc3cc(OCC)c(OCC)cc23)cc1OCC,4.1%
10,O=C1C(O)=C(O)C(=O)C(O)=C1O,-1.5%
11,Oc1ccc(Cl)c2cccnc12,-5.7%
12,COc1ccc(C2C(=O)c3ccccc3C2=O)cc1,-6%
13,C[C@@](Cc1ccc(O)c(O)c1)(NN)C(=O)O,-1.3%
14,O=C(O)c1ccccc1OP(=O)(O)O,1.7%
15,Nc1ccc(N=Nc2ccccc2)c(N)n1,-4.7%
16,C=CCc1ccc(O)c(OC)c1,2.4%
17,COc1ccc(-c2cc(C(F)F)nn2-c2ccc(S(N)(=O)=O)cc2)cc1F,5.7%
18,Cc1c(NC(=O)c2cccnc2)c(=O)n(-c2ccccc2)n1C,-0.1%
19,COc1ccc2cc1Oc1ccc(cc1)C[C@H]1c3c(cc4c(c3Oc3cc5c(cc3OC)CCN(C)[C@@H]5C2)OCO4)CCN1C,1.9%
